The nature of this assay: mtPTP inhibition via calcium retention, dose response, biochemical, dry powder samples, uHTS hits, Calcium Green-5N (AID 743360). Conditions: isolated mitochondria, Ca retention capacity.

A number with no mark means an inactive call. Activity calls are given as the source filed them.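 How the source made its calls: active means calcium retention capacity relative to untreated control above about 1.1 ratio (limit read from the data); inactive means the rest.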 A value given as a limit tells only on which side of the number the result lay.

Take `O=C(Nc1ccc(CN2CCCCC2)cc1)c1ccc(Cl)c(OCc2ccccc2)c1`: the CRC/CRC0 ratio at 12.5 uM (higher = more inhibition) was 21.3 (active).

For `COc1ccc(Cl)c(C(=O)Nc2ccc(CN3CCOCC3)cc2)c1`, the CRC/CRC0 ratio at 12.5 uM (higher = more inhibition) is 1.03.

As for `COc1ccc(Cl)c(C(=O)Nc2ccc(CCN3CCOCC3)cc2)c1`, the CRC/CRC0 ratio at 12.5 uM (higher = more inhibition) is > 1.

Consider `CN1CCN(c2ccc(NC(=O)c3ccc(OCc4ccccc4)cc3)cc2)CC1`, for which the CRC/CRC0 ratio at 12.5 uM (higher = more inhibition) is 1.08.

These data come from PubChem BioAssay AID743360 (Molecular Libraries Program, Specialized Chemistry Center, …, 2014).
